Measured values from ChEMBL document CHEMBL4513216, “Probing the Open Global Health Chemical Diversity Library for Multistage-Active Starting Points for Next-Generation Antimalarials” (ACS Infect Dis, 2020).
Screen size: about 65,000 compounds; about 2,100 (3.2%) showed an effect of 50% or more. The median lay at about -52%. Many of the other results were omitted from the sample, so strong results are more common in it than they were.

System: Plasmodium falciparum
Assay: Screen against P. falciparum Asexual Blood Stage (ABS), at 5uM
Format: functional, Dd2
Settings: tested at 5 uM

| SMILES | INHIBITION |
| --- | --- |
| Cn1ncc2c(NC3CN4CCC3CC4)nc(-c3ccncc3)nc21 (configuration not stated) | 0.572% |
| COc1cccc(CNCc2ccc(F)cc2Cl)c1O | 79.5% |
| Cc1ccc(CN(CCN(C)C)C(=O)Cc2cn3ccccc3n2)o1 | -67.1% |
| CN(C)C(=O)CN1CCCC12CCCN(c1ncc(F)cn1)C2 (configuration not stated) | -30.5% |
| c1cc2c(cc1CN1CC[C@H]3CO[C@H](CN4CCCC4)[C@H]3C1)OCO2 | 78.6% |
| OCCN1CC2(CCN(c3ccccc3)C2)C1 | 62.8% |
| Cc1ccc(CN2CC[C@]3(C[C@H](OCc4ccccn4)CO3)C2)o1 | 22.1% |
| O=C1CC[C@H]2[C@H](CCN2Cc2ccccn2)N1CC1CCOCC1 | -82.3% |
| CN(C)[C@H]1CCCCN(C(=O)c2cccc(-c3cccc(F)c3)c2)C1 | 73.3% |
| Cc1ncc(CN(Cc2ccccn2)Cc2ccccc2Cl)n1C | 91.6% |
| c1cnc(N2CCOCC3(CNCCO3)C2)nc1 (configuration not stated) | -4.23% |
| CC(C)N(C)Cc1cncc2c1CCN(Cc1ccoc1)C2 | -19.3% |
| COCCN(C)C(C)Cc1ccccc1OC (configuration not stated) | 23.6% |
| CCC(=O)NCC(=O)NCC1(c2c(F)cccc2F)CCCC1 | 73.7% |
| Cc1ccc(-c2cn3c(n2)CO[C@@H](CNCc2nccn2C)C3)cc1 | 87.4% |
| Cn1cc(CN2C[C@@H]3CCC[C@@H](OCc4cccnc4)[C@@H]3C2)cn1 | -74.7% |
| CC[C@H]1CN2CC[C@H]1C[C@@H]2CNC(=O)Nc1cccc(C#N)c1 | -82.6% |
| CN(C)C(=O)[C@H]1C[C@@H]2CCN(Cc3ccncc3)C[C@H]2O1 | -59.7% |
| O=C(Nc1nccs1)C1CCCN1Cc1ccccn1 (configuration not stated) | 93.7% |
| c1ccc(CN2CCOCC3(CCN(C4CCOCC4)C3)C2)cc1 (configuration not stated) | 82.2% |
| CNC(=O)CN1CCOCC12CCN(Cc1ccncc1)CC2 | -20.5% |
| O=c1[nH]c(NC2CCCC2)nc2nccc(-c3ccco3)c12 | 72.4% |
| O=C(c1ccncc1)N1CCN2C[C@H](Oc3cccnc3)C[C@H]2C1 | -77% |
| Cc1cccc(N2CCC(NC(C)c3cccs3)CC2)n1 (configuration not stated) | -22.7% |
| CC1CCC2(CC1)NC(=O)c1cc(Br)ccc1-n1nnnc12 (configuration not stated) | -65.8% |
| Cc1cc2nc(-c3cn(C4CCNCC4)nn3)[nH]c2cc1C | 87.5% |

| SMILES | INHIBITION |
| --- | --- |
| c1cnc(N2CCCC3(CCN(CC4CCC4)C3)C2)nc1 (configuration not stated) | 53.9% |
| OC(CNC1CCSCC1)c1cccc(OCc2ccccc2)c1 (configuration not stated) | 74.4% |
| Fc1cccnc1O[C@H]1CN(Cc2ccoc2)[C@@H]2CCCO[C@H]12 | -26.7% |
| CO[C@@H]1CC[C@H]2[C@H]1OCCN2CC1CCOCC1 | -21.2% |
| Cc1ccc(-c2ccnc3cc(CC(=O)N4CCN(C)CC4)nn23)cc1 | -116% |
| Fc1ccc2c(c1)C1(CCNCC1)CC2NC1CC1 (configuration not stated) | 83% |
| Cc1cc(CN2CCC(CNS(=O)(=O)c3ccccc3F)CC2)c(C)o1 | 79.2% |
| O=C1CO[C@@H]2CN(Cc3cccs3)C[C@H]2N1Cc1cccnc1 | -28.4% |
| CCc1c(C)[nH]c(C2(N)CCCCC2)nc1=O | -26.9% |
| CCn1ccnc1CN1CCCC1C(=O)Nc1nccs1 (configuration not stated) | 85% |
| Cc1noc(C)c1CN1CC[C@@H]2O[C@@H](COCC3CC3)CC[C@@H]21 | 0.666% |
| Fc1cnc(N2CCO[C@H]3CN(CC4CCC4)C[C@H]32)nc1 | -80% |
| c1cnc(N2CCOCC3(CCCN(Cc4cc[nH]n4)C3)C2)nc1 (configuration not stated) | -63.1% |
| O=C(NCCc1ccccn1)[C@@]12CCO[C@@H]1CCN(C1CCC1)C2 | 44.6% |
| CC(Cc1ccccc1Cl)NC(=O)Nc1cnn(CC(N)=O)c1 (configuration not stated) | -20.1% |
| COc1ccc(C(C)NCc2cscn2)cc1Cn1cccn1 (configuration not stated) | 71.6% |
| CN(CCO)C[C@@H]1CN(Cc2ccccc2-c2ccccc2)C[C@@H]1CO | 87.6% |
| COc1ncccc1CN1C[C@@H]2COC[C@]2(CNS(C)(=O)=O)C1 | -44.2% |
| COCCN1CCCC12CCN(Cc1cccnc1OC)CC2 | -66.3% |
| COc1ccc(-n2cccn2)c(CN2CCOCC(CN(C)C)C2)c1 (configuration not stated) | 78.4% |
| COc1cccc(-c2nc(CNCCCn3cccn3)cs2)c1 | 76.3% |
| O=C(C1CC1)N1CCOC2(CCNCC2)C1 | -22.2% |
| CCCN1CCN(C(=O)c2ccnc(N)c2)[C@H]2CS(=O)(=O)C[C@H]21 | -88.3% |
| NCC(=O)N1CCCCC1c1ccc(F)cc1 (configuration not stated) | 85.3% |
| Cc1cc(C)n(CCCn2cncc2-c2ccc3c(c2)CC(C)N3C)n1 (configuration not stated) | 87.4% |
| Cc1nc(CN2CCCC2c2noc(C3CC3)n2)nc2ccccc12 (configuration not stated) | 78.7% |

| SMILES | INHIBITION |
| --- | --- |
| CCN1CCC(CNCc2cc(C)ccc2OC)C1 (configuration not stated) | 82.7% |
| Cc1cccc(NC(=O)c2cccc(OCc3nnnn3C)c2)n1 | 80.7% |
| CNC(=O)CN1CCO[C@H]2CN(CC3CC3)C[C@H]21 | -76.5% |
| CCN1C[C@@H]2CN(Cc3cccs3)C[C@@H]2C1=O | 37.6% |
| CO[C@H]1CCN(Cc2cccc(C)n2)[C@@H]2CN(Cc3cccnc3)C[C@H]12 | 70.4% |
| CS(=O)(=O)N1CCC(Nc2ccnc3ccc(Cl)cc23)CC1 | 88.6% |
| CC(C)N1CCCC(C(=O)N2CCN(c3nsc4ccccc34)CC2)C1 (configuration not stated) | 70.4% |
| COC[C@H](C)Nc1cc(C)c2ccc(SC)cc2n1 | 75.5% |
| CC(=O)Nc1cccc(-c2ccccc2CCN)c1 | -108% |
| O=C1CSC(c2ccsc2)c2c(n(C3CCCC3)[nH]c2=O)N1 (configuration not stated) | -94.4% |
| Cc1noc(C)c1CN1CCOCC12CCN(c1nccs1)CC2 | -91.6% |
| CCS(=O)(=O)N[C@@H]1CN(Cc2cc(C)on2)C[C@@H]2CCCO[C@@H]21 | -96% |
| CC(C)NC(=O)CN1CCSC2(CCCCC2)C1 | -66.6% |
| CNC1CCN(C2CCN(c3ccc(-c4ccco4)cc3)CC2)CC1 | 86.4% |
| CN(C)C[C@@H]1CN(C2CCN(c3ccc(Cl)cc3)CC2)C[C@@H]1CO | 88.5% |
| CC(Cn1cccn1)NCc1cccc(C#N)c1 (configuration not stated) | -46.4% |
| CC[C@H]1CN2CC[C@H]1C[C@@H]2CNCc1ccc(N(C)C)cc1 | 62.8% |
| CNCCc1nc2cc(Cl)ccc2[nH]1 | -71% |
| Clc1cncc(N2CCN(Cc3ccon3)CC2)n1 | -51.3% |
| O=C(NCCc1c[nH]cn1)c1ccccc1C1CCNC1 (configuration not stated) | -101% |
| CN1CCOCC2(CCCN(C(=O)Cc3ccncc3)C2)C1 (configuration not stated) | -195% |
| CN(C)CCCn1ccnc1C1CCCN(c2ncc(Cl)cc2F)C1 (configuration not stated) | 84.4% |
| C[C@@H]1CN(Cc2ccco2)CCN1C(=O)Cc1ccccc1F | -154% |
| Cc1ccccc1-n1cc(C2=CCN(CCN3CCOCC3)CC2)cn1 | -4.21% |
| CCc1cnc(N2CC3(CCN(Cc4ccsc4)C3)C2)nc1 | -19.4% |
| CCCN1C[C@@H]2CC[C@H]1CN(C(=O)Cc1c(C)[nH]c(CC)nc1=O)C2 | -19.6% |

| SMILES | INHIBITION |
| --- | --- |
| CNS(=O)(=O)CC(=O)NC(C)Cc1cccc(Cl)c1 (configuration not stated) | -15.4% |
| O=C(NC1CCC1)[C@H]1C[C@H]2NCCO[C@@H]2C1 | -269% |
| O=C(Cc1cccs1)N1C[C@@H]2OCCN(CC3CCCC3)[C@@H]2C1 | -96.4% |
| COCC1CC2(CCN(Cc3ccncc3)CC2)CN1C(C)C (configuration not stated) | -68% |
| COc1ccc(C)cc1CC(=O)N1CCN(CC(C)O)CC1 (configuration not stated) | -34.3% |
| Cc1[nH]c2ccc(CNC3CCN(Cc4ccccn4)CC3)cc2c1C | 93.6% |
| COCCN1C[C@@H]2COC[C@@H](CC(=O)NCc3cccnc3)[C@@H]2C1 | -108% |
| O=C1CCC2(CCCN(C(=O)c3ccco3)CC2)N1 (configuration not stated) | 40.8% |
| CC[C@@H]1N(CC2CC2)CCC[C@]12CCC(=O)N2 | -57.5% |
| c1cc(CN2C[C@@H]3COC[C@]3(COCC3CC3)C2)ccn1 | -11.9% |
| O=C(NC[C@]12COC[C@H]1CN(Cc1ccncc1)C2)c1ccno1 | -67.3% |
| COc1ccc(C(=O)C2CCCN(Cc3ccncc3)C2)c(OC)c1 (configuration not stated) | -17.9% |
| CCN1CCCN(S(=O)(=O)c2cc3ccccc3o2)CC1 | 84.3% |
| Cc1ccc(N2CCN(C)c3ncccc3C2)nn1 | -27.9% |
| CC1=NOC2(CCN(Cc3c[nH]c4ccccc34)CC2)C1 | -17.9% |
| Fc1cnc(N2CCCC3(CCN(Cc4ccsc4)C3)C2)nc1 (configuration not stated) | 87.6% |
| Cc1nc(CC(=O)N(CCN2CCOCC2)Cc2ccco2)c(C)s1 | -135% |
| COc1ccccc1CNC(C)c1ccc(-n2ccnc2)cc1 (configuration not stated) | 78.4% |
| CN(C)C(=O)c1ccc(-c2cccc3c2CCNC3)cc1 | -115% |
| O=C(N1CCOCC1)N1CCC2(CCNC2)C1 (configuration not stated) | -12.3% |
| CC1CCN(CC(=O)NC2CCN(C(C)c3ccccc3)CC2)CC1 (configuration not stated) | 84.3% |
| O=C(C1CC(=O)N(c2ccccc2Br)C1)N1CCC2(CC1)OCCO2 (configuration not stated) | -113% |
| Cc1cccnc1CN1CCC2(CC(Nc3ccncn3)C2)C1 (configuration not stated) | -21.6% |
| CO[C@H]1CCN(C2CCC2)[C@@H]2CN(Cc3ccncc3)C[C@H]12 | -41.2% |
